Compounds without any hit were thinned out: in the full panel of roughly 83,000, 20% have a hit.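 96-well plates, one dose, 48 hours. Percent growth reported; active if below 10.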 Activity calls are given as the source filed them.
Test system: HL-60(TB) leukemia
Experiment: NCI-60 one-dose screen, 48 h (100 = growth as untreated, 0 = no growth, -100 = all killed)
Conditions: 10 µM unless noted

With `CC(C)(C)c1cc(C(C)(C)C)cc(S(=O)(=O)Nc2cc3ccccc3cc2C(=O)NCCN)c1` as the compound, how does the growth read?
Its growth is -19.8% (active).

How did the growth turn out when `O=C1CCCc2nc3sc4c(=O)n(-c5ccccc5Cl)nnc4c3cc21` was run?
The growth was 109% (inactive).

For `O=C(/C=C/c1ccc([N+](=O)[O-])cc1)c1cccc(Nc2nc(Nc3ccccc3)nc(Nc3ccccc3)n2)c1`, which growth is on record?
Its growth is 85.1% (inactive).

Which growth does the source give for `CC1Cc2cc(F)ccc2-n2cccc21` (stereo not given) here?
Its growth is 111% (inactive).

Which growth does the source give for `O=C1Nc2ccccc2/C1=C\c1c(-c2ccccc2)nc2ccccn12` here?
Its growth is -10.7% (active).

Which growth does the source give for `c1ccc2c(-c3nc(-c4c[nH]c5ncccc45)cs3)c[nH]c2c1` here?
Its growth is 88% (inactive).

With `CCOc1ccc(C(=O)O)cc1` as the compound, how does the growth read?
The growth was 103% (inactive).

`N#CC1C(c2ccc(Cl)cc2)=Nc2c(c(-c3ccccc3)nn2-c2ccccc2)C12C(=O)Nc1ccc(Cl)cc12` (stereo not given) was tested. Which growth did it give?
Its growth is -1.59% (active).

For `COc1cc(/C=C\C(C)=N\Nc2ccccc2)ccc1O`, which growth is on record?
Its growth is 3.74% (active).

Which growth does the source give for `O=C(c1ccc(-c2ccccc2)cc1)c1ccc([N+](=O)[O-])cc1` here?
Its growth is 129% (inactive).

Which growth does the source give for `CCN(CC)CCOc1ccc(/C(=C(\C)c2ccc(OC)c(F)c2)c2ccc(Cl)cc2)cc1` here?
The growth was 68.6% (inactive).

`CC(=O)Nc1nc(C)c(C(=O)N/N=C/N2CCCCC2)s1` was tested. Which growth did it give?
Its growth is 131% (inactive).

`O=C1CC(c2ccc(O)c(O)c2)Oc2cc(O)c([C@@H]3O[C@H](CO)[C@@H](O)[C@H](O)[C@H]3O)c(O)c21` (stereo not given in full) was tested. Which growth did it give?
Its growth is 99.6% (inactive).

With `CC(C)(C)C(=O)/C=C/c1ccc([N+](=O)[O-])cc1` as the compound, how does the growth read?
The growth was 75.2% (inactive).

For `CC(NCCC(c1ccccc1)c1ccccc1)c1ccccc1` (stereo not given), which growth is on record?
Its growth is 14.6% (inactive).

How did the growth turn out when `Nc1n[nH]c2cccc(C#Cc3cccc(C(=O)Nc4ccc(Cl)c(C(F)(F)F)c4)c3)c12` was run?
Its growth is 21% (inactive).

With `Oc1c(Cl)cc(Cl)cc1CNc1nccnn1` as the compound, how does the growth read?
Its growth is 115% (inactive).

With `CCS(=O)(=O)Nc1cccc(Nc2c3cccc(C)c3nc3c(C)cccc23)c1OC` as the compound, how does the growth read?
Its growth is -16.4% (active).

Which growth does the source give for `CCN(CC)CCCC(C)N/C(c1cccc(OC)c1)=c1\c(=O)[nH]n(-c2c3ccccc3nc3ccccc23)c(=O)\c1=C(/NC(C)CCCN(CC)CC)c1cccc(OC)c1` (stereo not given) here?
The growth was -43.5% (active).

For `CNC(=O)c1cncc(Cn2nc(C)c(NC(=O)c3ccc(COc4ccc(C(F)(F)F)cc4C)cc3)c2C)c1`, which growth is on record?
Its growth is 63.6% (inactive).

How did the growth turn out when `CC(C)CCCCCOC(=O)c1ccccc1SSc1ccccc1C(=O)OCCCCCC(C)C` was run?
The growth was 82.2% (inactive).

How did the growth turn out when `O=C1c2ccccc2C2N1CCC1CCc3ccccc3N12` (stereo not given) was run?
Its growth is 104% (inactive).

Which growth does the source give for `CCCCCN(CCCCC)CCC[C@@H](C)[C@H]1CC[C@H]2[C@@H]3[C@H](OCCCN)C[C@@H]4C[C@H](OCCCN)CC[C@]4(C)[C@H]3C[C@H](OCCCN)[C@]12C` here?
Its growth is -16.8% (active).

For `O=C(O)c1cc(C(F)(F)F)cc(C(F)(F)F)c1`, which growth is on record?
The growth was 88.2% (inactive).

How did the growth turn out when `O=C(Oc1ccc([N+](=O)[O-])cc1)c1ccc(CBr)cc1` was run?
The growth was 71.8% (inactive).
